# beta cell repl = inducers of MIN6 beta-cell proliferation, primary screen, ATP luminescence, uHTS | MIN6 cells proliferation, ATPlite luminescence, 48 h; cells starved in 0.2% serum; 100% = growth in 10% serum | proliferation, % at 10 µM | 330,000 tested, 0.29% active | AID 2380, 2010;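 active = compounds whose signal lies at least 3.5 SD above the mean of all wells on their plate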;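 note: 0% = DMSO-treated cells in low-serum medium and 100% = 10% serum control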
# iPSC survival up = enhancers of single-cell hiPSC survival, primary screen, ATPlite luminescence. 100% = ROCK inhibitor wells, 0% = DMSO. survival enhancement, % at 20 µM. 360,000 tested, 0.044% active; in the data active = survival enhancement above about 18%;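 note: cells exposed to compounds for 16 hours before the ATP read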
# Myeloid diff MLP = induction of myeloid progenitor differentiation, primary screen, cell-based, flow cytometry, MLPCN library; AID 624256, 2012; 360,000 tested, 1% active; ER-HoxA9 myeloid progenitors, lysozyme-GFP differentiation; calls only at 10 µM;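 active = normalized GFP-positive differentiation at or above the plate's own cutoff, the solvent-only control mean plus 3 SD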;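 note: cells exposed to compound for four days before flow analysis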
# ABCB6 inh MLPCN = ABCB6 transporter inhibitors, primary screen, K562-ABCB6 cells, flow cytometry, MLPCN library; 360,000 tested, 0.19% active; ATP-binding cassette sub-family B member 6 (Homo sapiens), Q9NP58; K562-ABCB6 porphyrin accumulation, 1 h; stronger effect = lower value; AID 602162, 2011; fluorescence ratio to DMSO, % at 10 µM;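 active = fluorescence ratio to DMSO below 75%, the collection mean minus 3 SD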;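 note: signal is porphyrin accumulated inside mitochondria; 100% equals median channel fluorescence of DMSO control wells; lower ratio means ABCB6 inhibition with less porphyrin fluorescence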
# Target sequence (Q9NP58 whole entry, looked up): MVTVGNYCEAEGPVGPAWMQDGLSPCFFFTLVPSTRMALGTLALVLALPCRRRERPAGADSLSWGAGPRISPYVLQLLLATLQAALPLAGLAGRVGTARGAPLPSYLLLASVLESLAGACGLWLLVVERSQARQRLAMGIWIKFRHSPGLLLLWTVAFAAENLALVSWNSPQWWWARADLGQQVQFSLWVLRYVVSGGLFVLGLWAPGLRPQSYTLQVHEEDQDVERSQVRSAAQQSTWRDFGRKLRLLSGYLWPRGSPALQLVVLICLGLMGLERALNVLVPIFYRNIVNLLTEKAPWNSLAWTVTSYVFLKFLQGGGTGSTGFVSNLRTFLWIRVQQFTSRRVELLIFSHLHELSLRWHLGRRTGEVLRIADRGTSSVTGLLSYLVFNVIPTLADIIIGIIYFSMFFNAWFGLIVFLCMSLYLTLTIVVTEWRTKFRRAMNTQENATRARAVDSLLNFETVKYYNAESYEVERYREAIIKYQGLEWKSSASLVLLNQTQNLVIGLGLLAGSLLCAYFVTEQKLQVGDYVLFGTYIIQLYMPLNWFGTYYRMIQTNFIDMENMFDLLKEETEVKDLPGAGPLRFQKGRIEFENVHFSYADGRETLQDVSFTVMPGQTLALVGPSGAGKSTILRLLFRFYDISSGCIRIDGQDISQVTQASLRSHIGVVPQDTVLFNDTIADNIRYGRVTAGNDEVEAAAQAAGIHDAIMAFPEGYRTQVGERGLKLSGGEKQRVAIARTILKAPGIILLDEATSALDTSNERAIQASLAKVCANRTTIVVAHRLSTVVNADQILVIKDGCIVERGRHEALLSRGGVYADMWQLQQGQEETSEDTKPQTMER
# Cardio protect = cardioprotection against H2O2-induced cell death, primary screen, uHTS, H9c2 cells, ATPLite luminescence; H9c2 cardiomyocytes, H2O2 injury protection, 2 h; protection from H2O2 cell death, % at 20 µM; 360,000 tested, 0.63% active;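 active = compounds giving at least 50% protection of heart cells from peroxide-induced death in the single-dose screen, raw or plate-pattern-corrected value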;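 note: 0% = DMSO wells with peroxide and 100% = DMSO wells without peroxide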
# Myeloid diff = inducers of myeloid progenitor differentiation, confirmation, cell-based, GFP/Mac1 flow cytometry, cherry pick 01 | shares compounds with Myeloid diff MLP | ER-HoxA9 myeloid progenitors, GFP/Mac1 double-positive flow | 2,300 tested, 2% active | calls only;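 active = share of green or green-and-red cells above 9 and 9% in run 1 or 4 and 3% in run 2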
# GFP autofluor = flagged as fluorescent in myeloid differentiation counter-screen. 2,300 tested, 7.4% active. fluorescence response, % (no concentration beside the values). shares compounds with Myeloid diff MLP. ER-HoxA9 myeloid progenitors, no estrogen, GFP autofluorescence flow cytometry; vehicle wells 0%, positive control 100%. AID 651707;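 active = over 5% cells positive for green fluorescent reporter, or over 2% positive for both it and APC stain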;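 note: range taken on the double positive population between DMSO and positive control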
# * marks the source's active call; other numbers are inactive results; i = inactive; ? = inconclusive; / = no result shown; + = active, no number. In the library only some 2.2% were active in any assay of this set; here they are far more common.
SMILES,beta cell repl,iPSC survival up,Myeloid diff MLP,ABCB6 inh MLPCN,Cardio protect,Myeloid diff,GFP autofluor
CC1CN(c2ncnc3c2oc2ccccc23)CC(C)O1 (configuration not stated),0.0,-5.4,i,94.0,-5.4,/,/
Cn1c(=O)c2cc(NC(=O)CCc3ccc(O)cc3)ccc2n1Cc1cccc(C(F)(F)F)c1,/,0.2,+,90.0,1.2,i,0.8
COc1ccccc1Nc1c2c(nc3ccccc13)CCC2,-2.5,-0.4,+,94.0,-6.8,i,1.4
CC1(C)O[C@@H]2C[C@H]3[C@@H]4C[C@H](F)C5=CC(=O)CC[C@]5(C)[C@H]4[C@@H](O)C[C@]3(C)[C@]2(C(=O)CO)O1,-5.0,0.8,i,105.0,-1.4,i,0.4
O=C(N/N=C\c1ccc(-c2ccccc2[N+](=O)[O-])o1)C1COc2cc3ccccc3cc2O1 (configuration not stated),-3.6,-0.2,i,103.0,-27.5,/,/
Cc1c(Br)c(O)c(Br)c2sc(=O)oc12,-6.3,0.2,i,101.0,1.7,i,0.0
CCCCn1nc(NC(=O)COC)c2cc3cc(OC)ccc3nc21,-0.9,0.2,i,104.0,19.3,i,0.3
O=C1CCC/C(=N\NC(=O)c2ccc(COc3cccc4cccnc34)cc2)C1,1.2,1.9,i,100.0,27.3,/,/
Clc1cccc(-c2cc3nc4c(c(NCc5ccco5)n3n2)CCCC4)c1,-4.5,-0.5,+,102.0,-5.7,i,0.0
CC(C)=NNc1ncnc2nc[nH]c12,/,-0.8,/,88.0,-2.4,/,/
O=C(O)CCNS(=O)(=O)c1ccc(Oc2ccccc2)cc1,-0.5,-1.9,i,100.0,4.5,i,0.0
Cc1cnn(CCC(=O)NNC(=S)NCC(C)C)c1,-1.1,0.2,i,105.0,2.4,/,/
CSc1ccc(C(=O)C2CCCN(C(=O)c3nonc3C)C2)cc1 (configuration not stated),-3.6,-0.2,?,102.0,-0.3,/,/
COc1ccc(-n2c(=O)c(CCC(=O)N3CCN(c4ccccc4O)CC3)nc3ccccc32)cc1,-3.1,0.2,i,91.0,21.2,i,6.7*
CN(c1ccccc1)S(=O)(=O)c1ccc(NC(=O)c2ccccc2)cc1,-0.1,-1.0,i,94.0,-0.1,/,/
O=C(COc1cccc2cccnc12)N/N=C/c1ccccc1O,-4.0,-0.4,i,91.0,43.0,/,/
CCOC1=C/C(=C/c2c(N)n3nc(-c4ccccc4)sc3nc2=O)C=CC1=O,-0.1,0.7,+,103.0,18.9,i,5.2*
COCc1cc(=O)[nH]c(Nc2nc3ccc(C)cc3o2)n1,-5.4,-0.3,i,101.0,25.2,i,3.8
COc1cccc(CNC(=O)CCC2CCCN(C(=O)c3ccc(C)nc3)C2)c1 (configuration not stated),-3.4,0.2,+,103.0,1.3,i,0.0
COc1ccc(C)cc1NC(=O)C1CC(=O)N(CCc2ccc(F)cc2)C1 (configuration not stated),/,0.8,i,90.0,13.2,/,/
Cc1onc(-c2ccccc2Cl)c1C(=O)N1C=CC(C(F)(F)Cl)=NCC1,-1.5,-0.9,+,99.0,-1.6,i,0.0
COc1ccccc1-n1cnc2cc(NC(=O)c3ccco3)ccc21,1.0,-0.9,+,97.0,5.5,i,0.0
O=C(CCS(=O)(=O)c1cc(Br)cc2c1N(C(=O)C1CC1)CC2)NCC1CCCO1 (configuration not stated),-0.3,-1.9,i,91.0,1.0,/,/
NNC(=O)c1ccc(CSc2nc3ccccc3[nH]2)cc1,-2.0,-1.6,i,104.0,-1.3,i,0.3
CCn1c2ccccc2c2cc(CN3CCN(C(=O)c4ccco4)CC3)ccc21,-2.3,-1.0,i,100.0,-0.3,/,/
O=C1NC(=S)N(C(=O)c2ccc(F)cc2)/C1=C/c1ccccc1,0.0,2.0,+,103.0,-13.1,i,2.1
O=c1[nH]c2cc(Cl)c(Cl)cc2o1,/,5.4,i,99.0,1.3,/,/

# Screens deposited in PubChem BioAssay by several laboratories.
